Bioassay records: PubChem, National Center for Advancing Translational Sciences (NCATS)
This is a sample that favours compounds with a hit; in the whole collection about 3.2% have one here.
AMA1-RON2 inh = qHTS for Inhibitors of AMA1-RON; Towards Development of Antimalarial Drug Lead: Primary Screen; Plasmodium falciparum AMA1 (3D7) - RON2 peptide interaction; AlphaScreen AMA1-biotinylated RON2 peptide binding; Potency, µM (highest dose often 58.2 µM), hits mostly inhibitors; hit rate 0.2% among 360,000; AID 720542, 2013; also: nearly all actives have a fitted effect of over 45% in size
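AMA1 (3D7) with his tag at 25 nM final met compounds first, then biotinylated RON2 peptide at 25 nM; detection used donor plus acceptor beads, 10 µg/mL apiece, read by AlphaScreen after 30 min at room temperature.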
Tb PYK inh = qHTS of Trypanosoma Brucei Inhibitors | pyruvate kinase (Trypanosoma brucei), Q57TT1 | TbPYK enzyme, Kinase-Glo Plus ATP luminescence, 45 min | Potency, µM (doses to about 76.8 µM), hits mostly inhibitors | hit rate 0.12% among 410,000 | AID 624173, 2012; also: nearly all actives have a fitted effect of over 50% in size
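Assay buffer: 50 mM TEA pH 7.2, 100 mM KCl, 10 mM MgCl2, 0.05% BSA, 0.01% Tween-20. Pyruvate kinase from T. brucei plus substrate met compound, then ADP (130 uM final). Luminescence was read post 45 min RT.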
RE007 growth inh = qHTS Assay for Inhibitors of the HIV-1 protein Vpr. AID 651644, 2012. S. pombe RE007 Vpr strain, BacTiter-Glo ATP luminescence, 24 h. hit rate 0.21% among 360,000. Potency, µM (titrated, usually from 92.2 µM), hits mostly inhibitors; active = well fitted falling curve with a large enough effect; inconclusive = small, poorly fitted or top-dose-only effect; inactive = no such curve, though single readings can be large or run the other way; also: nearly all actives have a fitted effect of over 50% in size
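Fission yeast RE007 carrying one integrated HIV-1 vpr copy, seeded at OD 0.01 in PMG+AL medium with 23 nL pinned compound. Grown 24 h at 30 degrees; viability read by BacTiter-Glo luminescence after 5 min.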
Sm TGR inh = qHTS Assay for the Inhibitors of Schistosoma Mansoni Peroxiredoxins; Potency, µM (top dose mostly 114 µM), usual class: inhibitors; purified TGR, DTNB reduction, TNB absorbance 405 nm; hit rate 3% among 360,000; AID 485364, 2010; Schistosoma mansoni thioredoxin glutathione reductase (TGR), Q962Y6; also: nearly all actives have a fitted effect of over 60% in size
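TGR 20 nM + NADPH 100 uM (dispensed conc.), cpd preinc 15 min RT; start with NADPH (500 uM addition) then DTNB (15 mM addition). Kinetic TNB absorbance, 405 nm filter. Four-parameter Hill fit across titration.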
LmPK inhibitor = qHTS Assay for Inhibitors of Leishmania Mexicana Pyruvate Kinase (LmPK); purified LmPK, Kinase-Glo ATP luminescence, 1 h; Potency, µM (top dose mostly 57.5 µM), actives largely listed as inhibitors; hit rate 0.37% among 290,000
Target sequence (Q27686 whole entry, looked up): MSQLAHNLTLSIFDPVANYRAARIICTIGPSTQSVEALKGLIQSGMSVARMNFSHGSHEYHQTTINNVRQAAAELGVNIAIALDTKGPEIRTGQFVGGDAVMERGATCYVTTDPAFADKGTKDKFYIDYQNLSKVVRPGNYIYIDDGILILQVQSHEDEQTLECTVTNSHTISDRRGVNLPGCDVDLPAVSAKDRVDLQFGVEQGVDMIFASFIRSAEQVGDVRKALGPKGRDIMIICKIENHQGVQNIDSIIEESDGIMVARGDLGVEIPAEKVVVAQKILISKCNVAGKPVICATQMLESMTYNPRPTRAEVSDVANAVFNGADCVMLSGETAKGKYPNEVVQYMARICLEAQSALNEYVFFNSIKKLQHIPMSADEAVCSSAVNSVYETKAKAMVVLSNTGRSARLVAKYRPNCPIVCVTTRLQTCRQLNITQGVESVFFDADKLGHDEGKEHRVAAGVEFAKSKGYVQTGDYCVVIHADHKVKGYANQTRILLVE
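Purified LmPK (0.1 nM) with 0.5 mM PEP and 0.1 mM ADP in imidazole buffer pH 7.2 with MgCl2/KCl, 1 h at room temperature. ATP formed was read by luciferase luminescence and normalized to no-enzyme and uninhibited controls.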
Numbers stand for hits; – = inactive; ? = inconclusive; · = no result shown; [ ] = dose if it differs, or a comment. Unless noted, calls follow the shape of the dose curve; as a rule, active = well fitted curve in the direction sought with a large enough effect; inconclusive = small, poorly fitted or top-dose-only effect, or another doubt; inactive = no such curve, though single readings can be large; an effect the other way counts as inactive or inconclusive.

SMILES	AMA1-RON2 inh	Tb PYK inh	RE007 growth inh	Sm TGR inh	LmPK inhibitor
Clc1ccc(N2CCNCC2)nn1	–	–	–	–	–
O=C(CSc1nnc(-c2ccco2)c(-c2ccco2)n1)Nc1ccccc1	?	?	–	1.8µM	–
CC1CN(CC(=O)c2ccccc2Cl)CC(C)O1 (stereo not drawn)	–	–	–	45µM	–
c1ccc(-c2onc(-c3ccco3)c2-c2ccc3[nH]ccc3c2)cc1	–	–	–	45µM	–
O=C(CCS(=O)(=O)c1nc(-c2cccs2)cc(C(F)(F)F)n1)Nc1cccc(O)c1	·	–	·	32µM	·
COc1ccc2c(Sc3ccccc3)c(C(=O)N3CCC(C)CC3)[nH]c2c1	·	–	·	–	·
CCOc1ccc(N=Cc2c(C)[nH]n(-c3nc4ccccc4[nH]3)c2=O)cc1	–	?	4µM	–	22µM
Cc1cc(C)n(CC(=O)NC2C(=O)N3C(C(=O)O)=C(CSc4nnc(C)s4)CSC23)n1 (stereo not drawn)	–	–	–	25µM	–
Cc1ccc(-c2[nH]c3ccccc3c2C(C[N+](=O)[O-])c2ccco2)cc1 (stereo not drawn)	–	–	–	79µM	–
O=C(Cn1ccc(C(F)(F)F)n1)Nc1ccc(S(=O)(=O)NCc2ccco2)cc1	?	–	–	45µM	–
C(=N\Nc1nc2ccccc2[nH]1)/c1ccccn1	–	?	?	–	?
COC(=O)c1ccccc1NC(=O)Cn1c(CCC(=O)O)ccc1-c1cccs1	–	–	–	50µM	–
O=C(Cc1cccs1)OCC(=O)c1ccco1	–	–	–	25µM	–
CC(C)C[C@@H](NC(=O)[C@H](Cc1ccccc1)NC(=O)c1cnccn1)B(O)O	·	–	·	·	·
CCOc1ccc(S(=O)(=O)NCCc2c(C)[nH]c3c(Cl)cccc23)cc1C	·	–	·	–	·
O=C1CN(C(=O)Cn2ncc(Cl)c(Cl)c2=O)c2ccccc2N1	–	–	–	25µM	–
O=Nc1c(O)c2ccccc2c2ccccc12	–	–	45µM	·	·
O=C(C=Cc1ccco1)N1CCOCC1	–	–	–	·	·
COC(=O)c1cc(Cl)c(NC(=O)/C=C/c2ccc(Cl)cc2Cl)cc1OC	–	–	–	–	–
COC(=O)c1sc(-c2ccccc2)cc1NC(=O)Nc1ccc(F)cc1	·	–	·	–	·
O=C(NCCC1=CCCCC1)c1ccc2c(c1)N(Cc1ccccc1)C(=O)c1ccccc1S2(=O)=O	·	–	·	–	·
COc1ccc(C(=O)/C=C/Nc2cccc(O)c2)cc1	–	·	–[3.69 µM]	–	25µM
CCOC(=O)CS(=O)(=O)c1nc(-c2ccc(F)cc2)cc(C(F)(F)F)n1	–	–	?	2.8µM	–
CCc1ccc(CNC(=O)c2ccc(-n3c(C)cc4c3CCC(C)C4)cc2)cc1 (stereo not drawn)	·	–	·	–	·
Cc1ccc2c(C(=O)CN3CCOCC3)c(C)[nH]c2c1	–	–	–	?	–
SMILES	AMA1-RON2 inh	Tb PYK inh	RE007 growth inh	Sm TGR inh	LmPK inhibitor
CN(C)c1ccc(NC(=O)CSc2nnc(-c3ccco3)c(-c3ccco3)n2)cc1	18µM	–	–	35µM	–
Cc1cccc(NC(=O)c2ccc(-c3ccccc3[N+](=O)[O-])o2)c1	–	–	–	3.5µM	–
COc1ccc(NC(=O)Nc2ccccc2SC)cc1	–	–	–	–	10µM
Cc1cc(O)c(C(C)C)cc1N=Cc1ccccc1O	–	–	–	4µM	–
Cc1ccc(S(=O)(=O)C(CNS(=O)(=O)c2ccc(F)c(C)c2)c2cccs2)cc1 (stereo not drawn)	·	–	·	0.63µM	·
O=C(Nc1ccc(S(=O)(=O)NCc2ccco2)cc1)c1ccncc1	–	–	–	–	–
CCC(C)N1CCN(C(=O)C2CCN(S(=O)(=O)c3c(C)noc3/C=C/c3ccco3)CC2)CC1 (stereo not drawn)	–	–	–	45µM	–
CC(=O)NC(Cc1ccc(N(CCCl)CCCl)cc1)C(=O)NC(CC(C)C)C(=O)O (stereo not drawn)	–	–	–	28µM	–
Cc1ccc(Cl)cc1-n1c(=O)cc(N2CCN(c3ccccc3)CC2)[nH]c1=O	·	–	·	–	·
CCOC(=O)c1c(C)oc2c1cc(NS(=O)(=O)c1ccc(C)cc1)c1ccccc12	·	–	·	–	·
CCN1C=C(Cc2ccc(OC)cc2)C2=C(C1)C(c1ccc(OC)cc1)C(C#N)=C(N)O2 (stereo not drawn)	–	–	–	35µM	–
Cc1ccc(-n2nnnc2C(Cl)c2nnnn2-c2ccc(C)cc2)cc1	–	–	–	25µM	–
CN1CCC(N(Cc2cccs2)c2ccccc2)CC1	·	–	·	·	·
O=C(O)c1ccc(NC(=S)NC(=O)c2ccc3ccccc3c2)cc1	–	–	–	–	–
O=C(Nc1ccc(Cl)cc1C(=O)O)c1ccc2c(c1)C(=O)N(Cc1ccco1)C2=O	–	–	–	50.1µM	–
Oc1ccccc1O	–	–	–[18.4 µM]	16µM	·
COc1ccccc1N1C(=O)CC(N2CCN(c3ccc([N+](=O)[O-])cc3)CC2)C1=O (stereo not drawn)	–	–	–	40µM	–
C[C@H]1[C@@H]2Cc3ccc(O)cc3[C@]1(C)CCN2CCc1ccccc1	·	–	·	·	·
Cc1ccccc1OCc1ccc(-c2nc(C#N)c(NCc3cccnc3)o2)o1	·	–	·	–	·
CC(=O)Nc1c2c(nn1-c1ccccc1C)CS(=O)C2 (stereo not drawn)	–	–	–	50µM	–
CC(C)CNC(=O)CSc1nc(-c2cccs2)cc(C(F)(F)F)n1	–	–	–	–	–
CCOC(=O)c1c(C)[nH]c(C=Nc2ccc(OC)cc2)c1O	–	–	–	–	–
Cc1ccc2c(c1)CC1(CN2C)C(=O)OC(C)(C)OC1=O	–	–	–	–	16µM
O=C(O)C1Nc2c(Cl)cc(Cl)cc2C2C=CCC12 (stereo not drawn)	14µM	–	–	?	–
O=C(c1ccc2c(c1)N(Cc1ccc(Cl)cc1)C(=O)c1ccccc1S2(=O)=O)N1CCCCCC1	·	–	·	–	·
COc1ccc(-n2c(O)c(C=NCc3ccc4c(c3)OCO4)c(=O)[nH]c2=O)cc1	–	–	–	14.1µM	–
CCN(CC)CCn1c(SCC(=O)NCCC2=CCCCC2)nc2c(sc3ccccc32)c1=O	–	–	–	–	–
